Test systems include HT29 colon; SNB-75 CNS; SNB-19 CNS; U251 CNS; PC-3 prostate; SK-MEL-5 melanoma; UACC-62 melanoma; LOX IMVI melanoma; SK-MEL-28 melanoma; SK-MEL-2 melanoma; EKVX NSCLC; SN12C renal; UO-31 renal; TK-10 renal; A498 renal; CCRF-CEM leukemia; MOLT-4 leukemia; SR leukemia; CAKI-1 renal; ACHN renal.
What all share (assay): NCI-60 one-dose screen, 48 h (100 = growth as untreated, 0 = no growth, -100 = all killed)
Common to all, as to conditions: 10 µM

The record followed here is PubChem BioAssay (NCI).

The panel holds about 83,000 compounds, 20% with a hit somewhere; the sample as a whole holds those more often.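 Single-concentration screen, 48 h exposure, 96-well plates. Endpoint: percent growth. Below 10 = active.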 Values without a mark were called inactive. Activity calls are given as the source filed them.

For `Nc1nc(N)c2c(ccc3nccc32)[nH]1`, the growth in the experiment with HT29 colon is 27%; in the experiment on SNB-75 CNS it was 79.2%; in the experiment on SNB-19 CNS, 62.4%; in the experiment with U251 CNS, 36%; with PC-3 prostate, 7.39% (active); with SK-MEL-5 melanoma, 41.2%. Also, the growth in the experiment with UACC-62 melanoma is 47.2%; in the experiment with LOX IMVI melanoma, 23%; in the experiment with SK-MEL-28 melanoma it was 83.4%; in the experiment with SK-MEL-2 melanoma it was 57.6%; with EKVX NSCLC, 51.6%; in the experiment on SN12C renal, 94%. Further, the growth was 39.3% in the experiment with UO-31 renal; 92.1% in the experiment with TK-10 renal; 79.4% with A498 renal; 27.9% in the experiment on CCRF-CEM leukemia; 33.9% with MOLT-4 leukemia; 28.5% with SR leukemia.

On to `CC[C@H](C)C(=O)O[C@H]1CCC=C2C=C[C@H](C)C(CCC3C[C@@H](O)CC(=O)O3)[C@H]21` (stereo partly specified), for which the growth in the experiment with HT29 colon was 92.3%; with SNB-75 CNS, 32.2%; in the experiment on SNB-19 CNS, 56.2%; in the experiment on U251 CNS, 16.8%; in the experiment with PC-3 prostate, 31.1%; in the experiment with SK-MEL-5 melanoma, 60%. Further, the growth with UACC-62 melanoma was 29.6%; in the experiment on LOX IMVI melanoma it was 11.6%; in the experiment with SK-MEL-28 melanoma, 78.4%; with SK-MEL-2 melanoma, 19.5%; in the experiment with EKVX NSCLC it was 65.6%; in the experiment on SN12C renal it was 32.4%. For the same compound, the growth is 70.1% in the experiment on UO-31 renal; 97.2% in the experiment with TK-10 renal; -1.64% (active) in the experiment on CAKI-1 renal; -33.8% (active) in the experiment on A498 renal; 82.3% with CCRF-CEM leukemia; 91.9% in the experiment on MOLT-4 leukemia. In the experiment with SR leukemia, the growth was 15.5%.

As for `ClCC#CCSc1ncnc2c1ncn2CC#CCCl`, the growth in the experiment on HT29 colon is 17.7%; in the experiment on SNB-75 CNS, -57.5% (active); with SNB-19 CNS, 13.2%; in the experiment on U251 CNS, 0.284% (active); with PC-3 prostate, 32.3%; in the experiment on SK-MEL-5 melanoma it was 9.62% (active). For the same compound, the growth is 19.2% with UACC-62 melanoma; -35.5% (active) in the experiment on LOX IMVI melanoma; 39.5% in the experiment on SK-MEL-28 melanoma; 41.1% in the experiment with SK-MEL-2 melanoma; 10.5% in the experiment on EKVX NSCLC; 20.2% in the experiment on SN12C renal. For the same compound, the growth in the experiment on UO-31 renal is 2.36% (active); in the experiment with TK-10 renal, 71.1%; with ACHN renal it was 11.7%; in the experiment with CCRF-CEM leukemia, 14.9%; in the experiment on MOLT-4 leukemia it was 15.4%; in the experiment with SR leukemia, 14.6%.

Regarding `Cc1ccc(C(=O)Nc2cccc(F)c2)cc1NC(=O)C1(c2ncnc3[nH]ccc23)CC1`, the growth in the experiment with HT29 colon was 52.5%; in the experiment on SNB-75 CNS it was 95.8%; in the experiment on SNB-19 CNS, 120%; with U251 CNS it was 93.6%; in the experiment on PC-3 prostate, 92.2%; with SK-MEL-5 melanoma, 74.3%. The growth in the experiment with UACC-62 melanoma is 54.5%; with LOX IMVI melanoma, 42.1%; in the experiment on SK-MEL-28 melanoma it was 83.3%; in the experiment with SK-MEL-2 melanoma, 14.5%; in the experiment with EKVX NSCLC, 91.8%; in the experiment on SN12C renal it was 91.2%. In addition, the growth in the experiment with UO-31 renal is 51.6%; in the experiment on TK-10 renal, 132%; with A498 renal it was 105%; in the experiment on CCRF-CEM leukemia, 87.9%; with MOLT-4 leukemia it was 72.7%; in the experiment on SR leukemia it was 87.9%.

Regarding `CCCCC/C=C/C(=O)CCc1ccc(O)c(OC)c1`, the growth in the experiment on HT29 colon was 93.1%; in the experiment on SNB-75 CNS it was 63%; in the experiment on SNB-19 CNS, 87.1%; in the experiment with U251 CNS, 79.6%; in the experiment with PC-3 prostate, 55.8%; in the experiment with SK-MEL-5 melanoma, 97.7%. The growth in the experiment with UACC-62 melanoma is 83.1%; in the experiment with LOX IMVI melanoma it was 23.7%; with SK-MEL-28 melanoma, 95.8%; with SK-MEL-2 melanoma, 121%; in the experiment with EKVX NSCLC, 91.2%; with SN12C renal, 81.3%. The growth is 37% in the experiment on UO-31 renal; 110% in the experiment with TK-10 renal; 103% in the experiment on ACHN renal; 27.6% in the experiment with CCRF-CEM leukemia; 96.7% with MOLT-4 leukemia; 53.4% with SR leukemia.

For `NC(=O)c1ccc(-c2cccc3c(=O)nc(N4CCOCC4)oc23)cc1`, the growth in the experiment on HT29 colon was 101%; in the experiment with SNB-75 CNS it was 74.5%; with SNB-19 CNS, 99.1%; in the experiment on U251 CNS, 97.7%; with PC-3 prostate it was 89.9%; in the experiment on SK-MEL-5 melanoma, 97.8%. The growth with UACC-62 melanoma is 92.3%; in the experiment on LOX IMVI melanoma, 91.1%; in the experiment on SK-MEL-28 melanoma it was 103%; with SK-MEL-2 melanoma it was 102%; with EKVX NSCLC it was 97.3%; in the experiment with SN12C renal, 104%. Further, the growth in the experiment on UO-31 renal was 89.2%; with ACHN renal, 100%; in the experiment with A498 renal, 98.2%; in the experiment on CCRF-CEM leukemia, 98.6%; in the experiment on MOLT-4 leukemia, 103%; in the experiment on SR leukemia, 92%.

In the case of `CC1(O)CCC2CC3OC3(C)CCC3OC3(C)CCC1C2(C)C` (stereo unspecified), the growth in the experiment on HT29 colon is 109%; in the experiment with SNB-75 CNS, 117%; in the experiment with SNB-19 CNS, 89.8%; in the experiment with U251 CNS it was 96%; in the experiment on PC-3 prostate, 170%; in the experiment with SK-MEL-5 melanoma, 90.3%. For the same compound, the growth with UACC-62 melanoma is 99.3%; in the experiment on LOX IMVI melanoma, 102%; in the experiment on SK-MEL-28 melanoma, 121%; with SK-MEL-2 melanoma, 107%; in the experiment with EKVX NSCLC, 93.5%; in the experiment on SN12C renal, 104%. Further, the growth was 109% in the experiment with TK-10 renal; 100% in the experiment on CAKI-1 renal; 267% with CCRF-CEM leukemia; 104% with MOLT-4 leukemia; 116% with SR leukemia.

Take `Cc1ccc(NC(=O)Nc2nc3ccccc3s2)cc1NC(=O)Nc1nc2ccccc2s1`: the growth with HT29 colon is 90.1%; with SNB-75 CNS, 61.5%; in the experiment with SNB-19 CNS it was 92%; with U251 CNS it was 77.2%; in the experiment with PC-3 prostate it was 44.5%; in the experiment on SK-MEL-5 melanoma it was 79.6%. The growth in the experiment on UACC-62 melanoma is 86.6%; in the experiment on LOX IMVI melanoma, 91.7%; in the experiment on SK-MEL-28 melanoma, 101%; with SK-MEL-2 melanoma it was 98.5%; in the experiment with EKVX NSCLC it was 99.1%; in the experiment with SN12C renal, 86.9%. Moreover, the growth with UO-31 renal was 66.8%; in the experiment on TK-10 renal, 111%; in the experiment with ACHN renal, 83.7%; in the experiment with A498 renal, 93%; with CCRF-CEM leukemia, 74.2%; in the experiment with MOLT-4 leukemia, 82.4%. In the experiment on SR leukemia, the growth was 55.5%.

In the case of `CC(=O)CSC(C)=O`, the growth in the experiment on HT29 colon was 105%; in the experiment on SNB-75 CNS, 84.3%; in the experiment on SNB-19 CNS, 100%; in the experiment with U251 CNS, 98%; with PC-3 prostate, 86.6%; in the experiment on SK-MEL-5 melanoma it was 98.9%. The growth in the experiment with UACC-62 melanoma was 107%; in the experiment with LOX IMVI melanoma, 101%; with SK-MEL-28 melanoma, 95.6%; with SK-MEL-2 melanoma, 116%; in the experiment with SN12C renal, 100%; in the experiment with UO-31 renal, 91.3%. The growth is 122% with TK-10 renal; 97.8% with ACHN renal; 91.6% in the experiment with CAKI-1 renal; 99.1% in the experiment with A498 renal; 94.8% with CCRF-CEM leukemia; 105% in the experiment with MOLT-4 leukemia.

On to `COc1cc(-c2nn3c(/C=C4/C(=O)Nc5ccccc54)c(-c4ccc(C)cc4)nc3s2)cc(OC)c1OC`, for which the growth with HT29 colon was 25.7%; with SNB-75 CNS, 18.3%; in the experiment with SNB-19 CNS, 87.8%; in the experiment with U251 CNS it was 65.2%; in the experiment with PC-3 prostate, 85.5%; in the experiment with SK-MEL-5 melanoma it was 12.2%. Also, the growth in the experiment on UACC-62 melanoma is 58.5%; in the experiment with LOX IMVI melanoma, 44.1%; in the experiment with SK-MEL-28 melanoma it was 29.1%; in the experiment on SK-MEL-2 melanoma, 65.9%; in the experiment on SN12C renal, 73.2%; in the experiment on UO-31 renal, 73.1%. Also, the growth was -18.7% (active) in the experiment on TK-10 renal; 81.1% in the experiment with ACHN renal; 64.6% in the experiment on CAKI-1 renal; 98.9% with A498 renal; 67.4% in the experiment with CCRF-CEM leukemia; 47.8% in the experiment on MOLT-4 leukemia. In addition, in the experiment on SR leukemia, the growth is 26.5%.

Regarding `COc1ccc(-c2cc(/C=C3\C(=O)Nc4ccc(OC)cc43)[nH]n2)cc1`, the growth in the experiment with HT29 colon was 3.87% (active); with SNB-75 CNS, -18.7% (active); in the experiment with SNB-19 CNS it was 62.1%; in the experiment on U251 CNS, 37.8%; in the experiment with PC-3 prostate, 15.8%; in the experiment with SK-MEL-5 melanoma, 31%. Moreover, the growth in the experiment on UACC-62 melanoma is 39.4%; with LOX IMVI melanoma it was 40.3%; in the experiment on SK-MEL-28 melanoma, 57%; with SK-MEL-2 melanoma, 23.4%; in the experiment on SN12C renal, 42.7%; in the experiment with UO-31 renal it was 40.6%. The growth in the experiment on TK-10 renal is 48.9%; in the experiment with ACHN renal, 52.5%; in the experiment with CAKI-1 renal it was 33%; in the experiment on A498 renal, 23.3%; in the experiment on CCRF-CEM leukemia, 18.1%; in the experiment on MOLT-4 leukemia, 27%. Also, the growth with SR leukemia is 20.1%.
